High-throughput results from PubChem BioAssay.
An excerpt weighted towards active compounds, which were near 22% of everything screened.
CYP2C9 inh – blockers of cytochrome P450 2C9 activity – biochemical, luminescence, ADME assay, primary screen. AID 777, 2007. 96,000 tested, 20% active. inhibition, % at 5 µM. CYP2C9 Supersomes, luciferin-H conversion. P11712;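 active = blocking of liver enzyme CYP2C9 beyond about 50% at 5 µM, limit read from the data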
CYP2C19 activ – human CYP2C19 activators, primary screen, biochemical, luminescence; Cytochrome P450 2C19 (Homo sapiens), P33261; recombinant CYP2C19, luciferin-H EGE luminescence; active compounds read high; 0 = fully inhibited enzyme, 1 = untreated enzyme; activation factor at 5 µM; 96,000 tested, under 10 active; AID 1025, 2008;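 active = activation factor of at least 2 at 5 µM in the primary screen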;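 also: 0 = wells with 2.5 mM tranylcypromine and 1 = vehicle-only wells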
Target sequence (P33261 whole entry, looked up): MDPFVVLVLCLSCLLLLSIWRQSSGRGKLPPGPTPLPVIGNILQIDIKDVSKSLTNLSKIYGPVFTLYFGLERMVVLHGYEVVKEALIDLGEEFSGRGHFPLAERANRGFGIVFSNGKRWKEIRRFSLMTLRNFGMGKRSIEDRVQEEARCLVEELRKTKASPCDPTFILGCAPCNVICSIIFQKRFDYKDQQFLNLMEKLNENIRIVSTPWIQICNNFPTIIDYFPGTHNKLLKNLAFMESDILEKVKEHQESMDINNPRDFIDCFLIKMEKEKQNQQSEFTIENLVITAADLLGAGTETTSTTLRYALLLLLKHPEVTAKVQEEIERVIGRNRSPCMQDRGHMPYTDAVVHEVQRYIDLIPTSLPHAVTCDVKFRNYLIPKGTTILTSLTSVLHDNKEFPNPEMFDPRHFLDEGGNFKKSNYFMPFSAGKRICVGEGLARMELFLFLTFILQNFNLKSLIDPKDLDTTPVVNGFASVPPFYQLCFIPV
CYP2C19 inhib – blockers of cytochrome P450 2C19 activity – biochemical, luminescence, ADME assay, primary screen; P33261; CYP2C19 Supersomes, luciferin-H EGE luminescence, 30 min; inhibition, % at 5 µM; 96,000 tested, 21% active; AID 778, 2007;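 active = CYP2C19 inhibition above a set limit at 5 µM in the primary screen, cut at about 50% in these data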;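 also: plate controls were negative control wells for no effect and 2.5 mM tranylcypromine positive control for full effect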
E-sel TNF inh – E-selectin induction blockers in HUVEC – imaging, immunofluorescence, high content, primary screen; HUVEC TNFa-induced E-selectin immunofluorescence; inhibition, % at 2 µM; 120,000 tested, 0.71% active; AID 1246, 2008;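 active = inhibition above the batch mean plus 3 SD, and confirmed as a hit on visual image review, cut at about 43% in these data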;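 also: 0% = TNF-stimulated DMSO wells and 100% = unstimulated control wells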
F-actin modifier – modifiers of F-actin cytoskeleton organization, primary screen, imaging, HUVEC, phalloidin staining, high-content imaging | inhibition, % at 2 µM | HUVEC TNFa F-actin phalloidin imaging | 91,000 tested, 0.18% active;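 active = inhibition above the batch mean plus 3 SD and confirmed as a hit by visual image inspection, cut at about 30% in these data, passing the limit was not always enough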
CYP2C9 activ – human CYP2C9 activators, primary screen, biochemical, luminescence; activation factor at 5 µM; recombinant CYP2C9, luciferin-H conversion; active compounds read high; factor 1 = untreated enzyme, 0 = blocked; 96,000 tested, 1.4% active; Cytochrome P450 2C9 (Homo sapiens), P11712;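 active = activation factor of 2 or more for CYP2C9 at a 5 µM dose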;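 also: 0 = sulfaphenazole-blocked wells and 1 = vehicle-only wells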
The depositor's hits bear a star; x = no result shown.

SMILES	CYP2C9 inh	CYP2C19 activ	CYP2C19 inhib	E-sel TNF inh	F-actin modifier	CYP2C9 activ
COc1ccccc1-c1nc(-c2ccncc2)no1	23.3	0.1	88.8*	x	16.1	0.8
O=C(Nc1ccc(Br)cc1)c1cccc(S(=O)(=O)Nc2cnc3ccccc3c2)c1	x	x	x	2.0	x	x
O=C(NCc1cccnc1)c1cccnc1-c1nc2ccccc2s1	7.2	0.5	46.1	3.0	-13.4	0.9
C=CCn1c(CCCOc2ccc(Cl)cc2Cl)nnc1SCC(=O)Nc1nccs1	-6.9	1.1	-9.1	18.9	x	1.1
O=C(COC(=O)c1ccc(Cl)s1)c1cc2ccccc2o1	43.3	0.3	69.8*	26.7	8.2	0.6
CC(NC(=O)c1ccnc(C(C)(C)C)c1)c1ccccc1 (configuration not stated)	55.3*	0.4	55.6*	-43.2	5.7	0.4
Cc1ccccc1OCCn1c(=O)oc2ccccc21	69.4*	0	98.8*	-1.1	-27.0	0.3
N#Cc1cccc(NC(=O)c2nc(-c3ccccc3)n(-c3ccccc3)n2)c1	28.5	0.6	39.3	x	5.6	0.7
Cc1ccc(N(C(C)C(=O)Nc2cc(Cl)ccc2Oc2ccccc2)S(C)(=O)=O)cc1 (configuration not stated)	77.1*	0.1	86.4*	-45.2	-7.1	0.2
Cn1c(SC2CCCCC2=O)nnc1-c1ccncc1 (configuration not stated)	16.1	0.3	69.8*	x	0.8	0.8
COc1ccc(C(=O)C/C(=C\C(=O)c2ccc(C)cc2)c2ccccc2)cc1	74.2*	0.5	47.8	-13.0	44.5	0.3
Nc1c(NCCC2=CCCCC2)c(=O)[nH]c(=O)n1Cc1ccccc1	17.3	1	4.0	8.7	1.9	0.8
O=C(O)Cc1ccc(NC(=O)C2CC=CCC2C(=O)O)cc1 (configuration not stated)	-16.2	1.1	-9.8	10.2	-15.2	1.2
CCOC(=O)N1CCN(c2cccc(C)c2C)CC1	x	x	x	13.7	x	x
CCSC1=C(C#N)C(c2cccc(Br)c2)CC(=O)N1 (configuration not stated)	28.9	0.6	44.3	1.4	-8.6	0.7
NNC(=O)c1nn(-c2ccc(Cl)cc2)ccc1=O	-16.7	1.2	-16.7	-35.7	-22.6	1.2
N#CC1=C2SCN(Cc3ccco3)CN2C(=O)CC1c1cccc2ccccc12 (configuration not stated)	41.7	1.1	-7.5	-18.9	x	0.6
Cc1cc2ncn(CC(O)COC3CCCCC3)c2cc1C (configuration not stated)	86.0*	0.4	64.3*	5.3	-1.8	0.1
CC1Cc2nc(SCC(=O)NC3CCCCC3)n(C)c(=O)c2S1 (configuration not stated)	13.7	0.8	23.3	-4.7	-11.1	0.9
CCc1ccc(CNC(=O)CN2C(=O)COc3ccccc32)cc1	-62.3	0.3	72.3*	-28.6	x	1.6
CCOC(=O)Nc1cccc(OCC(=O)Nc2ccccc2OCC)c1	-32.6	0.1	87.5*	21.7	-8.0	1.3
CCN(C(=O)c1cc(Cl)ccc1OC)C1CCCCC1	96.3*	0.1	94.7*	-6.8	-10.4	0
CCC(=O)Nc1ccc(C(=O)NNC(=O)c2cccs2)cc1	2.5	1	-2.6	-35.4	x	1
Cc1cc(C=O)c(C)n1-c1cc(C(F)(F)F)ccc1N1CCOCC1	21.3	0.1	91.5*	12.2	2.9	0.8
CCCc1cc(-c2n[nH]c(C)c2-c2ccc(C(=O)OCC)o2)c(O)cc1O	98.9*	0	97.3*	-8.3	6.4	0
SMILES	CYP2C9 inh	CYP2C19 activ	CYP2C19 inhib	E-sel TNF inh	F-actin modifier	CYP2C9 activ
CC(=O)Nc1nc(C)nc(-c2ccccc2)c1C(C)=O	-5.7	1.1	-8.7	8.5	0.6	1.1
COCCn1nnnc1C(c1cc2cc(OC)ccc2[nH]c1=O)N1CCC(Cc2ccccc2)CC1 (configuration not stated)	28.2	0.8	24.7	8.9	x	0.7
O=C(CSc1nc(-c2ccco2)cc(C(F)(F)F)n1)Nc1ccc2c(c1)OCO2	x	x	x	-7.5	x	x
Cc1cccc(NC(=O)CN2C(=O)NC(Cc3ccccc3)C2=O)c1 (configuration not stated)	60.3*	0.5	47.0	-0.8	-14.6	0.4
O=C(CN(C(=O)C1CSC(=O)C1)c1ccccc1F)NCc1ccc2c(c1)OCO2 (configuration not stated)	44.3	0.1	86.7*	-3.7	-22.5	0.6
OC(COc1ccc2c(c1)OCO2)CN1CCc2ccccc2C1 (configuration not stated)	8.0	0.6	42.6	20.1	32.6	0.9
Cc1ccc(S(=O)(=O)N2CCN(C(=O)c3cc(=O)[nH]c4ccccc34)CC2)c(C)c1	9.7	0.9	8.3	18.0	0.5	0.9
CCOC(=O)N1CCC2(CC1)C(C#N)=C(N)Oc1c2sc2nc(C)cc(C)c12	47.2	0.5	45.9	-5.7	5.4	0.5
CCOC(=O)/C=c1\s/c(=C\c2ccccc2C)c(=O)n1CC(=O)NCc1ccc2c(c1)OCO2	x	x	x	37.9	x	x
CCOC(=O)c1cccc(NC(=O)c2cccs2)c1	62.8*	0.5	49.4	4.4	-7.8	0.4
CN(CC(=O)NCc1cccs1)S(=O)(=O)c1cccc2cccnc12	-138.4	0.8	22.2	x	10.0	2.4*
CCOC(=O)/C=c1\s/c(=C\c2c(OCC)ccc3ccccc23)c(=O)n1CC(=O)NCC1CCCO1 (configuration not stated)	69.8*	0.1	93.3*	6.7	-0.1	0.3
CC(NC(=O)c1cc2ccccc2o1)C(=O)O (configuration not stated)	x	x	x	42.0	-30.5	x
O=C(NCc1cccs1)C1CCN(S(=O)(=O)c2cccc3nsnc23)CC1	-153.1	0.9	14.6	x	9.3	2.5*
COc1ccc(CN(C)C2CCCCC2)c(C)c1C	-1.5	0.2	76.0*	2.3	22.9	1
Cc1ccc2[nH]c3c(N4CCc5ccccc5C4)ncnc3c2c1	7.6	0.9	10.9	x	-28.3	0.9
O=C(NC1CC1)c1cc(=O)c2ccccc2o1	2.2	0.9	13.1	-36.9	-25.1	1
O=C(CC1C(=O)NCCN1Cc1ccccc1C(F)(F)F)NCCc1ccccn1 (configuration not stated)	x	x	x	4.4	x	x
Cc1ccc(-c2nn(C)c(=O)c3ccccc23)cc1CNS(C)(=O)=O	-134.7	0.9	6.1	-45.1	-5.6	2.3*
CCC1=[N+](C)c2cccc3cccc(c23)N1C	x	x	x	1.6	x	x
Cc1csc(NC(=O)c2nc(-c3ccccc3)n(-c3ccccc3)n2)n1	75.3*	0.6	43.1	-14.2	x	0.2
CCCOC(=O)c1ccc(Oc2cn[nH]c2-c2ccc(OCC)cc2O)cc1	100.0*	0.1	88.0*	x	-16.7	0
Cc1ccc(-n2nc3c(c2NC(=O)c2c(-c4ccccc4Cl)noc2C)CS(=O)(=O)C3)c(C)c1	79.1*	0.5	51.7*	x	14.6	0.2
